Laboratory results reported in PubChem BioAssay (EPA / NIEHS).
The source made the active and inactive calls. How the source made its calls: active means hit-call score of the fitted dose curve at least 0.9, where 1 is the maximum; inactive means score below 0.9.

Assays:
Conditions in all cases: mRNA level, 48 h; actives raise or lower the signal
[1] = read-out: Peroxisomal acyl-coenzyme A oxidase 1 (ACOX1) gene, ACOX1 (gene 51); test: LTEA_HepaRG_ACOX1: Life Technologies and Expression Analysis (LTEA) Assay for Peroxisomal acyl-coenzyme A oxidase 1 (ACOX1) gene using HepaRG (AID 2283467)
Method in brief: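 HepaRG, 48 h chemical exposure, 8-pt half-log series from 100 uM top, 0.5% DMSO vehicle, duplicates. Readout: ACOX1 mRNA by Fluidigm qRT-PCR, housekeeping-normalized; bidirectional fit vs DMSO baseline.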

[2] = read-out: Alkaline Phosphatase, Placental (ALPP) gene, ALPP (gene 250); test: LTEA_HepaRG_ALPP: Life Technologies and Expression Analysis (LTEA) Assay for Alkaline Phosphatase, Placental (ALPP) gene using HepaRG (AID 2283468)
Method in brief: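 HepaRG cells plated 48 h, then exposed in duplicate for 48 h in serum-free induction medium to 8-point half-log series from 100 uM in 0.5% DMSO. ALPP mRNA by TaqMan qRT-PCR, normalized to ACTB/GAPDH/POLR2A; bidirectional fit versus DMSO.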

[3] = read-out: Bcl-2 (BAD) gene, BAD (gene 572); test: LTEA_HepaRG_BAD: Life Technologies and Expression Analysis (LTEA) Assay for Bcl-2 (BAD) gene using HepaRG (AID 2283469)
Method in brief: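 HepaRG, 48 h exposure, 8-pt half-log curve from 100 uM in 0.5% DMSO, duplicates. Readout: TaqMan qRT-PCR for BAD mRNA, housekeeping-normalised (ACTB/GAPDH/POLR2A); gain or loss fitted against DMSO baseline.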

[4] = read-out: Bcl-2 (BAX) gene, BAX (gene 581); test: LTEA_HepaRG_BAX: Life Technologies and Expression Analysis (LTEA) Assay for Bcl-2 (BAX) gene using HepaRG (AID 2283470)
Method in brief: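 Gene expression measured by Fluidigm qRT-PCR with three housekeeping genes for normalisation. HepaRG cells, plated 48 h beforehand, treated 48 h at up to 100 uM (8-point, half-log) in 0.5% DMSO. Bidirectional fitting versus DMSO.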

[5] = read-out: adenosine kinase (ADK) gene, ADK (gene 132); test: LTEA_HepaRG_ADK: Life Technologies and Expression Analysis (LTEA) Assay for adenosine kinase (ADK) gene using HepaRG (AID 2283471)
Method in brief: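 ADK expression quantified by qRT-PCR, normalised to three housekeeping genes, after 48 h exposure of HepaRG cells to eight concentrations (top 100 uM, half-log steps, duplicate, 0.5% DMSO). Up- or down-regulation fitted relative to vehicle.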

[6] = read-out: Alpha-fetoprotein (AFP) gene, AFP (gene 174); test: LTEA_HepaRG_AFP: Life Technologies and Expression Analysis (LTEA) Assay for Alpha-fetoprotein (AFP) gene using HepaRG (AID 2283472)
Method in brief: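 AFP transcript measured by TaqMan qRT-PCR with three housekeeping genes for normalization, after 48 h chemical treatment of HepaRG cells (top 100 uM, half-log steps, 0.5% DMSO). Gain or loss fitted against vehicle.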

[7] = read-out: Apolipoprotein A-V (APOA5) gene, APOA5 (gene 116519); test: LTEA_HepaRG_APOA5: Life Technologies and Expression Analysis (LTEA) Assay for Apolipoprotein A-V (APOA5) gene using HepaRG (AID 2283474)
Method in brief: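 Differentiated HepaRG cells in serum-free induction medium, exposed 48 h in duplicate to eight half-log concentrations topping at 100 uM (0.5% DMSO). APOA5 mRNA by Fluidigm TaqMan qRT-PCR, normalized to ACTB, GAPDH and POLR2A; bidirectional fit versus DMSO.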

[8] = read-out: Apoptosis regulator Bcl-2 (Homo sapiens) (UniProt P10415); test: LTEA_HepaRG_BCL2: Life Technologies and Expression Analysis (LTEA) Assay for Bcl-2 gene using HepaRG (AID 2283475)
Method in brief: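 qRT-PCR of BCL2 transcript, normalized to three housekeeping genes (ACTB, GAPDH, POLR2A), after 48 h chemical exposure of HepaRG cells; concentrations top 100 uM with half-log dilutions, 0.5% DMSO vehicle, duplicates; changes up or down fitted relative to vehicle.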

[9] = read-out: Bcl-2 (BID) gene, BID (gene 637); test: LTEA_HepaRG_BID: Life Technologies and Expression Analysis (LTEA) Assay for Bcl-2 (BID) gene using HepaRG (AID 2283476)
Method in brief: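 Duplicate 48 h treatments of HepaRG cells in serum-free induction medium spanned 100 uM downward in half-log steps, 0.5% DMSO. Transcript change quantified by qRT-PCR against three housekeeping genes, fitted up or down versus DMSO.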

Caspase-3 (Homo sapiens) = Caspase-3 (Homo sapiens) (UniProt P42574); test: LTEA_HepaRG_CASP3: Life Technologies and Expression Analysis (LTEA) Assay for cysteine-aspartic acid protease (CASP3) using HepaRG (AID 2283477)
Sequence of Caspase-3 (Homo sapiens) (P42574 whole entry, looked up): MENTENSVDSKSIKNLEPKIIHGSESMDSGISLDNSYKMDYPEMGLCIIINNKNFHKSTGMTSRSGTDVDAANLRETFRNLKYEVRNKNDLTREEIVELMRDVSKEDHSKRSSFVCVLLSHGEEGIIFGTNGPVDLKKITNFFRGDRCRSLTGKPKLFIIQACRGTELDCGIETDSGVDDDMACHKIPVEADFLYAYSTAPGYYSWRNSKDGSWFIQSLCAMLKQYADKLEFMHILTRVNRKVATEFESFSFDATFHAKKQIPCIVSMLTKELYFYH
Method in brief: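 Differentiated HepaRG cells, plated 48 h, were treated in duplicate in serum-free induction medium for 48 h with eight half-log concentrations up to 100 uM in 0.5% DMSO. CASP3 mRNA measured by qRT-PCR, normalized to ACTB, GAPDH, POLR2A.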

[10] = read-out: Cytochrome P450 (CYP24A1), CYP24A1 (gene 1591); test: LTEA_HepaRG_CYP24A1: Life Technologies and Expression Analysis (LTEA) Assay for Cytochrome P450 (CYP24A1) using HepaRG (AID 2283478)
Method in brief: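 HepaRG cells plated 48 h, then exposed in duplicate in serum-free induction medium for 48 h to 8-point half-log series from 100 uM in 0.5% DMSO. CYP24A1 mRNA by Fluidigm qRT-PCR, normalized to ACTB, GAPDH, POLR2A; bidirectional fit versus DMSO.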

[11] = read-out: Cytochrome P450 (CYP1A2), CYP1A2 (gene 1544); test: LTEA_HepaRG_CYP1A2: Life Technologies and Expression Analysis (LTEA) Assay for Cytochrome P450 (CYP1A2) using HepaRG (AID 2283479)
Method in brief: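 Differentiated human HepaRG cells in serum-free induction medium exposed 48 hours in duplicate to 8 half-log concentrations from 100 uM, 0.5% DMSO. CYP1A2 mRNA quantified by qRT-PCR, normalized to ACTB, GAPDH and POLR2A; bidirectional fitting versus DMSO.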

[12] = read-out: cysteine-aspartic acid protease (CASP8), CASP8 (gene 841); test: LTEA_HepaRG_CASP8: Life Technologies and Expression Analysis (LTEA) Assay for cysteine-aspartic acid protease (CASP8) using HepaRG (AID 2283480)
Method in brief: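 qRT-PCR readout of CASP8 mRNA, normalized to three housekeeping genes, after 48 h chemical exposure of HepaRG cells; 8-point half-log series, top 100 uM, 0.5% DMSO vehicle. Bidirectional curve fitting against DMSO baseline.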

[13] = read-out: Cytochrome P450 (CYP2B6), CYP2B6 (gene 1555); test: LTEA_HepaRG_CYP2B6: Life Technologies and Expression Analysis (LTEA) Assay for Cytochrome P450 (CYP2B6) using HepaRG (AID 2283481)
Method in brief: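 Differentiated human HepaRG cells in serum-free induction medium, dosed in duplicate for 48 h over 8 half-log concentrations topping at 100 uM (0.5% DMSO). CYP2B6 mRNA measured by TaqMan qRT-PCR, normalized to ACTB, GAPDH, POLR2A; bidirectional fit versus DMSO.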

[14] = read-out: Cytochrome P450 2C19 (Homo sapiens) (UniProt P33261); test: LTEA_HepaRG_CYP2C19: Life Technologies and Expression Analysis (LTEA) Assay for CYP2C19 using HepaRG (AID 2283482)
Method in brief: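 Differentiated HepaRG cells in serum-free induction medium exposed 48 h in duplicate, 8 concentrations from 100 uM by half-log steps in 0.5% DMSO. CYP2C19 mRNA measured by TaqMan qRT-PCR, normalized to ACTB, GAPDH, POLR2A. Bidirectional fit versus DMSO.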

CYP2C8 (gene 1558) = test: LTEA_HepaRG_CYP2C8: Life Technologies and Expression Analysis (LTEA) Assay for CYP2C8 using HepaRG (AID 2283483)
Method in brief: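 HepaRG (human liver line), 48 h chemical exposure, 8-pt half-log series from 100 uM, 0.5% DMSO vehicle. Readout: CYP2C8 transcript by qRT-PCR, housekeeping-normalized. Bidirectional fit vs DMSO baseline.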

CYP2C9 (gene 1559) = test: LTEA_HepaRG_CYP2C9: Life Technologies and Expression Analysis (LTEA) Assay for CYP2C9 using HepaRG (AID 2283484)
Method in brief: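 HepaRG, 48 h dosing, 8-pt half-log series, top 100 uM, 0.5% DMSO vehicle. Read-out: CYP2C9 transcript by TaqMan qRT-PCR, housekeeping-normalized (ACTB/GAPDH/POLR2A). Gain or loss fitted vs DMSO baseline.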

CYP2E1 (gene 1571) = test: LTEA_HepaRG_CYP2E1: Life Technologies and Expression Analysis (LTEA) Assay for CYP2E1 using HepaRG (AID 2283485)
Method in brief: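 CYP2E1 transcript measured by Fluidigm qRT-PCR against three housekeeping genes in human HepaRG cells treated 48 h (top 100 uM, half-log steps, 0.5% DMSO vehicle). Gain or loss fitted relative to DMSO baseline.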

CYP4A11 (gene 1579) = test: LTEA_HepaRG_CYP4A11: Life Technologies and Expression Analysis (LTEA) Assay for CYP4A11 using HepaRG (AID 2283486)
Method in brief: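 Differentiated HepaRG cells, 48 h after plating, exposed in duplicate for 48 h to 8 half-log concentrations up to 100 uM in 0.5% DMSO in serum-free induction medium. CYP4A11 mRNA measured by TaqMan qRT-PCR, normalized to ACTB, GAPDH and POLR2A.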

[15] = read-out: Cytochrome P450 3A4 (Homo sapiens) (UniProt P08684); test: LTEA_HepaRG_CYP3A4: Life Technologies and Expression Analysis (LTEA) Assay for CYP3A4 using HepaRG (AID 2283487)
Method in brief: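 Differentiated HepaRG cells, plated 48 h, then dosed 48 h in serum-free induction medium with 0.5% DMSO, 8 half-log concentrations up to 100 uM, duplicate. CYP3A4 mRNA by qRT-PCR, normalized to ACTB/GAPDH/POLR2A; bidirectional fit versus DMSO.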

Measured: AC50

Sequence of Apoptosis regulator Bcl-2 (Homo sapiens) (P10415 whole entry, looked up): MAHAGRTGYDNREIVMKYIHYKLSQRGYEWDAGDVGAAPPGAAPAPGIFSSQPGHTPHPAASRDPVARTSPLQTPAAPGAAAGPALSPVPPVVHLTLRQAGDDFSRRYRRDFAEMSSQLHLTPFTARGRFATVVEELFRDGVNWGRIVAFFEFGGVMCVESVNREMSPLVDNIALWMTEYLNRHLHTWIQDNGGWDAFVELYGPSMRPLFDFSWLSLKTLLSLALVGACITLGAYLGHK
Sequence of Cytochrome P450 3A4 (Homo sapiens) (P08684 whole entry, looked up): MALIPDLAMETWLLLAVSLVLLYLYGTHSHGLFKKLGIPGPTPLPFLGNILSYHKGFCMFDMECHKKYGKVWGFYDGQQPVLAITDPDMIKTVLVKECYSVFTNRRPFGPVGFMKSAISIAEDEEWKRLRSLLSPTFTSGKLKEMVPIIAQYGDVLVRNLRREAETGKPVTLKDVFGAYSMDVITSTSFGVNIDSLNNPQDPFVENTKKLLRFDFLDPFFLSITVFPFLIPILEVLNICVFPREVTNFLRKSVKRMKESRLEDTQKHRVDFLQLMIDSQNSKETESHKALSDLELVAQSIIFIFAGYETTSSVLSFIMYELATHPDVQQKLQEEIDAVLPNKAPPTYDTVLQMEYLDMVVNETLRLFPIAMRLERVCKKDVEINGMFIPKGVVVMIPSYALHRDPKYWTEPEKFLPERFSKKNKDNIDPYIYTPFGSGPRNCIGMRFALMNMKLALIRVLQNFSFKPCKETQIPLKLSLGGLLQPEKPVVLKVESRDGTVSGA
Sequence of Cytochrome P450 2C19 (Homo sapiens) (P33261 whole entry, looked up): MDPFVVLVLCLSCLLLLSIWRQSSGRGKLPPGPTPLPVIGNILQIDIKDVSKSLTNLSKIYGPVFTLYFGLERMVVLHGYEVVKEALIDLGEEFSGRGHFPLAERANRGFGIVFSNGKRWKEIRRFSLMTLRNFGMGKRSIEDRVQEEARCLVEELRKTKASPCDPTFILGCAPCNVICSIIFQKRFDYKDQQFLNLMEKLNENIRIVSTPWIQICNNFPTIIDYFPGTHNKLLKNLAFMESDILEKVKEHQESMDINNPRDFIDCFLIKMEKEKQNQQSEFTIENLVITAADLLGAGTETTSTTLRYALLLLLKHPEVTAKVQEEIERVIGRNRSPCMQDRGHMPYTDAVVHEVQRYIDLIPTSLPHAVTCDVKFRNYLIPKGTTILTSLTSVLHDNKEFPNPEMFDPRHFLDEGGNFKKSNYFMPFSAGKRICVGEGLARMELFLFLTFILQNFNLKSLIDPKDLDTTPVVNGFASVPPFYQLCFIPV

C=C(C)C(=O)[O][Sn]([CH2]CCC)([CH2]CCC)[CH2]CCC
active: [2] 1.58 µM | [4] 92.1 µM | [6] 2.17 µM | [7] 2.92 µM | [8] 2.07 µM | [9] 1.58 µM | Caspase-3 (Homo sapiens) 5 µM | [11] 0.471 µM | [13] 2.33 µM | [14] 2.64 µM | CYP2C8 (gene 1558) 2.38 µM | CYP4A11 (gene 1579) 1.49 µM | [15] 2.52 µM
inactive: [1] | [3] | [5] | [10] | [12] | CYP2C9 (gene 1559) | CYP2E1 (gene 1571)

CCC(C)(C)c1ccc(O)c(C(C)(C)CC)c1
active: [11] 80.4 µM
inactive: all other assays above

C[C@]12CCC(=O)C[C@@H]1CC[C@@H]1[C@@H]2CC[C@]2(C)[C@@H](O)CC[C@@H]12
active: [11] 65.1 µM | [14] 23.6 µM | CYP2E1 (gene 1571) 50 µM | CYP4A11 (gene 1579) 23.9 µM
inactive: all other assays above

CC12CC1(C)C(=O)N(c1cc(Cl)cc(Cl)c1)C2=O (centres undefined)
active: [1] 13.1 µM | [6] 25.8 µM | [11] 3.26 µM | [13] 4.53 µM | [14] 8.3 µM | CYP2E1 (gene 1571) 16.6 µM | CYP4A11 (gene 1579) 9.13 µM | [15] 5.34 µM
not listed: Caspase-3 (Homo sapiens)
inactive: all other assays above
